# Assay results reported in PubChem BioAssay AID1778 (Sanford-Burnham Center for Chemical Genomics, 2009).
# Hit rate of the full screen: of about 290,000 compounds, about 260 (0.09%) were called active. The sample holds actives, similar compounds and a random draw of the others, so the mix is not that of the screen. No stated cut-off is given here; in the data, active means inhibition above about 50%; inactive means the rest. Entries with a potency or affinity are not part of this list.
# Target: Kappa-type opioid receptor (Homo sapiens) (UniProt P41145)
# Assay: KOR antagonists, beta-arrestin recruitment, cell-based, luminescence, uHTS (AID 1778)
# Settings: antagonist mode, active compounds read high; at 10 µM unless noted
# Sequence of Kappa-type opioid receptor (Homo sapiens) (P41145 whole entry, looked up): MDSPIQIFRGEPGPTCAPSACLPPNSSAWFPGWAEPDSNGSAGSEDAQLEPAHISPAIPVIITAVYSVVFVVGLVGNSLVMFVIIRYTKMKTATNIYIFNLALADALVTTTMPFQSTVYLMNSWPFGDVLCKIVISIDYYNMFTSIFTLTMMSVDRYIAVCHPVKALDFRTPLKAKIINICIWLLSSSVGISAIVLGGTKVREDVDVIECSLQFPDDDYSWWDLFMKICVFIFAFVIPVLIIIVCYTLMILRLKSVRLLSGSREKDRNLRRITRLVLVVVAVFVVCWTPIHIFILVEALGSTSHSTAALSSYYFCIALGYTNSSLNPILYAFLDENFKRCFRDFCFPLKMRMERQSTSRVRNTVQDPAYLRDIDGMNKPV
row,Compound,inhibition
1,COc1ccccc1N1CCN(C(=O)c2cnn3cccnc23)CC1,24.4% (inactive)
2,Oc1csc(Cc2nc(-c3ccccc3F)cs2)n1,-33.9% (inactive)
3,Cc1nc(NC(=O)CSC2=NCCS2)sc1C(=O)N(C)C,-22.6% (inactive)
4,CCCN1C(=O)/C(=C\C=C2/Sc3ccccc3N2CC)SC1=S,-42.6% [at 20 µM] (inactive)
5,COc1ccc(OCC(=O)Nc2cc(NC(=O)c3ccco3)ccc2OC)cc1,4.9% (inactive)
6,CC1=NN(c2ccccc2)C(=O)/C1=C/C=C/c1ccccc1,-38.6% (inactive)
7,COC(=O)CC(N)c1ccc(OC)c2ccccc12 (stereo not given),15.2% (inactive)
8,O=C(NC1(C(F)(F)F)OCCO1)c1ccc(F)cc1,-28.6% [at 20 µM] (inactive)
9,C/C(=N\NC(=O)c1cc(-c2cccs2)nc2ccccc12)c1ccccn1,75.1% (active)
10,COc1cc(NS(=O)(=O)c2cn(C)cn2)cc(OC)c1,-11.4% (inactive)
11,CCOc1ccc(C(=O)C(CCC(CN(C)C)C(=O)c2ccc(OCC)cc2)CN(C)C)cc1 (stereo not given),15.2% (inactive)
12,O=C(O)c1ccccc1NS(=O)(=O)c1cccc2cccnc12,1.8% (inactive)
13,CCCCN(CCCNC(=O)C1CCN(S(=O)(=O)N2CCOCC2)CC1)Cc1ccccc1,28.7% (inactive)
14,COc1cccc(NC(=O)CSc2ccc3nnc(-c4ccccn4)n3n2)c1,3% (inactive)
15,Nc1c2c(nc3sc4c(c13)CCCC4)CCCCCC2,-20.4% (inactive)
16,CC(=O)/C(=N\Nc1ccccc1Cl)Sc1cccc2cccnc12,-17.2% (inactive)
17,Cc1ccc2cccc(NS(=O)(=O)c3ccccc3)c2n1,83.9% (active)
18,O=C(NCc1cccnc1)C1c2ccccc2C(=O)N1C1CCCCCC1 (stereo not given),-16.6% (inactive)
19,Cc1ccc(NC(=O)C2CCN(S(=O)(=O)c3ccc4c(c3)NC(=O)C(C)S4)CC2)c(C)c1 (stereo not given),11.1% (inactive)
20,CC(NC(=O)Cn1nc(C(=O)O)c2ccccc2c1=O)C12CC3CC(CC(C3)C1)C2 (stereo not given),-21.3% (inactive)
21,O=C(N/N=C/c1ccccn1)c1ccccc1,30.7% (inactive)
22,O=C(c1ccc(CNS(=O)(=O)c2ccc(Br)cc2)cc1)N1CCCCCC1,-30.5% (inactive)
23,Fc1ccccc1-c1nc(-c2cnccc2C(F)(F)F)no1,11.7% (inactive)

row,Compound,inhibition
1,O=C(Nc1nnc(SCc2ccc(F)cc2)s1)c1cccnc1Cl,13% (inactive)
2,CCOC(=O)c1c(N)sc(C(O)(C(F)(F)F)C(F)(F)F)c1-c1ccc(F)cc1,-27.6% (inactive)
3,CC(NC(=O)CN1CCCC1)C12CC3CC(CC(C3)C1)C2 (stereo not given),-12% (inactive)
4,CN(C)S(=O)(=O)c1cccc(N=c2scc(-c3ccc4c(c3)NC(=O)CO4)n2CC2CCCO2)c1 (stereo not given),-17.4% (inactive)
5,COc1ccc(C(=O)/C=C/C(=O)N(Cc2ccc(F)cc2)C(C(=O)NC2CCCCC2)c2ccncc2)c(O)c1 (stereo not given),6.8% (inactive)
6,O=C(CNCCc1ccc(F)cc1)Nc1cc(F)ccc1F,-1.9% (inactive)
7,COc1ccc(NC(=O)c2ccccc2)cc1NS(=O)(=O)c1ccc(F)cc1,-5% (inactive)
8,Cc1cccc(-n2c(SCc3ccc(C#N)cc3)nnc2-c2c[nH]c3ccccc23)c1,6.1% (inactive)
9,CC(=O)OCCNc1cc(SC(C)C)c2nonc2c1[N+](=O)[O-],-32.5% (inactive)
10,CCOC(=O)c1nn(-c2ccccc2C)c2nc(CC(C)C)c(C#N)c(=O)n12,-35.8% (inactive)
11,Cc1nc(SCC(=O)N2CCOCC2)c2c(C)c(C)sc2n1,-32.1% (inactive)
12,CC1=NN(c2ccc(C)cc2)C(=O)/C1=C\C=C\c1ccccc1,-74.7% (inactive)
13,Cc1cccc(CC2CC(=O)N(c3ccccc3)C2=O)c1 (stereo not given),-23.5% (inactive)
14,COc1ccc(NC(=O)/C(Cl)=C(/Cl)S(=O)(=O)Cc2ccc(C)cc2)cn1,47.9% (inactive)
15,O=C(c1ccccc1)c1ccc(Sc2ccc([N+](=O)[O-])cc2)cc1,10.8% (inactive)
16,COc1ccc(-c2nc(C)sc2CC(=O)O)cc1,-5.7% (inactive)
17,Cc1cccc(C)c1NC(=O)C1CCCN1S(=O)(=O)c1ccccc1 (stereo not given),-40.1% (inactive)
18,COC(=O)c1c(NC(=O)/C=C/C(=O)O)sc(Cc2ccccc2)c1C,14.3% (inactive)
19,Oc1ccc(N=Nc2nc(-c3ccccc3)c(-c3ccccc3)[nH]2)cc1,32.4% (inactive)
20,COc1ccc(-c2cc(C(=O)N/N=C/c3cccnc3)c3cc(C)cc(C)c3n2)cc1,1.8% (inactive)
21,C=CCn1c(O)c(N=NC(=S)Nc2ccc(OC)cc2)c2ccccc21,44.9% (inactive)
22,CC(C)Oc1cccc(C(=O)N/N=C/c2ccoc2)c1,-11.1% (inactive)
23,CCOc1cc(/C=N/NC(=O)C(=O)NCCCOC(C)C)cc(Br)c1O,4.9% (inactive)

row,Compound,inhibition
1,Cc1c(C(C)(C)C)s/c(=N/S(=O)(=O)c2ccccc2)n1C,1.7% (inactive)
2,COc1ccc(NC(=O)CCCN2C(=O)C(c3ccccc3)Oc3cccnc32)cc1OC (stereo not given),7% (inactive)
3,CC1(C)CC(=O)C(N=Nc2cccc(S(=O)(=O)N3CCOCC3)c2)=C(O)C1,-0.5% (inactive)
4,O=C(Nc1ccc(OC(F)(F)F)cc1)c1ccc2ccccc2n1,-27.1% (inactive)
5,CCNc1cc(Nc2c(C)n(C)n(-c3ccccc3)c2=O)c([N+](=O)[O-])c2nonc12,13.1% (inactive)
6,CCCCC(C(=O)OCC)C(N)Cc1ccc(F)cc1 (stereo not given),65.2% (active)
7,CSc1oc(-c2ccccc2)nc1S(=O)(=O)c1ccc(F)cc1,-25.9% (inactive)
8,COc1ccc(/C=C(/C(=O)c2cccs2)N2C=CC=CC2=C(C#N)C#N)cc1,-7.8% (inactive)
9,Cc1ccc(N=Nc2ccc(O)c3ncccc23)cc1,-2.4% (inactive)
10,O=C(Oc1cccc2cccnc12)c1cccc([N+](=O)[O-])c1,-16.3% [at 20 µM] (inactive)
11,C/C(=N\NC(=O)c1ccccn1)c1ccc(Cl)cc1,-13.1% (inactive)
12,O=S(=O)(c1cccc2cccnc12)N1CCCCC1,2.6% (inactive)
13,N=C1SC(c2ccccc2)C(=O)N1c1ncc(Cc2ccccc2Cl)s1 (stereo not given),26.7% (inactive)
14,CCOC(=O)N1CCC(N2CCN(c3cc(C)ccc3C)CC2)CC1,11.6% (inactive)
15,CC(C)N(C(=O)COC(=O)c1ccccc1C(=O)c1ccc(Cl)c([N+](=O)[O-])c1)C(C)C,24.3% (inactive)
16,Cc1cc(Cl)ccc1NC(=O)Cn1cncn1,-2.4% (inactive)
17,Cc1cccc(NS(=O)(=O)c2ccccc2)n1,12.4% (inactive)
18,COc1ccc(C(=O)/C=C/C(=O)N(Cc2ccccc2)C(C(=O)NC2CCCCC2)c2ccncc2)c(O)c1 (stereo not given),9.1% (inactive)
19,COc1ccc(N2CCN(C(=S)NC(=O)c3cccs3)CC2)c([N+](=O)[O-])c1,4.6% (inactive)
20,C=CCNCC(=O)Nc1ccccc1SCC(=O)Nc1ccsc1C(=O)OC,-29% [at 20 µM] (inactive)
21,O=C(CN1C(=O)S/C(=C\c2ccc(F)cc2)C1=O)NCCCn1ccnc1,1.3% (inactive)
22,CCOC(=O)c1c(C)[nH]c(C)c1C(=O)CSc1nc2ccccc2c(=O)n1-c1ccc(Cl)cc1,-15.4% (inactive)
23,Cc1ccc(-c2nnc(SCC(N)=O)n2C)cc1,-13.4% [at 20 µM] (inactive)

row,Compound,inhibition
1,CC(C)C(C(=O)NC(C)(C)C)N1C(=O)c2ccccc2C1=O (stereo not given),-6.7% (inactive)
2,CC(=O)NC(=S)Nc1cccc([N+](=O)[O-])c1,30.8% (inactive)
3,CC(C)C(=O)NNC(=O)c1ccccn1,13.4% (inactive)
4,CC1=C(C#N)C(NC(=O)c2ccco2)(C(F)(F)F)C(=O)N1 (stereo not given),9.4% (inactive)
5,O=C1/C(=C/c2cccnc2)SC(=S)N1c1ccc(O)cc1,30.3% (inactive)
6,Cc1nnc(Sc2cc(NCCO)c([N+](=O)[O-])c3nonc23)s1,17.1% (inactive)
7,CN1C(=CC=C2C=C(I)C(=O)C(I)=C2)C(C)(C)c2ccccc21,68.2% (active)
8,CCOc1ccc2noc3c2c1C(=O)c1ccccc1-3,7.4% (inactive)
9,Cc1ccc(-n2[nH]c(C)c(/C=N/c3cccc(C)n3)c2=O)cc1,21.8% (inactive)
10,Oc1ccc(N=Nc2ccccc2C(F)(F)F)c2cccnc12,29.5% (inactive)
11,COCCN(C(=O)c1cccc(OC)c1)c1nnc(-c2ccncc2)s1,24.5% (inactive)
12,COc1ccc(C(=O)N/N=C/c2ccccn2)cc1OC,-42.3% (inactive)
13,C/C(=N\NC(=O)c1c[nH]c2ccccc12)c1ccccn1,21.4% (inactive)
14,O=C(Nc1ccc(S(=O)(=O)Nc2ncccn2)cc1)c1ccc(S(=O)(=O)N2CCCC2)cc1,34.1% (inactive)
15,CC(=O)c1c(C)nn(CCC(=O)O)c1C,18.3% (inactive)
16,CCOC(=O)c1c(CN2CCCCC2)n(C)c2ccc(OC)c(S(=O)(=O)c3ccccc3)c12,4.2% (inactive)
17,CC1Oc2ccccc2C=C1/C=N/NC(=O)c1ccncc1 (stereo not given),22.3% (inactive)
18,CCOC(=O)c1ccc(N/N=C/c2cc(Br)cc([N+](=O)[O-])c2O)cc1,60.8% [at 20 µM] (active)
19,Cc1cccc(N=Nc2ccc(O)c3ncccc23)c1,45.9% (inactive)
20,CCOC(=O)C(C(C)C)C(N)Cc1ccc(F)cc1 (stereo not given),-13.5% (inactive)
21,O=C(CSc1nnc(NC(=O)c2ccc(F)cc2)s1)NCc1ccco1,22.3% (inactive)
